Experimental data: PubChem BioAssay AID651636 (Sanford-Burnham Center for Chemical Genomics, 2012)
Screen size: about 360,000 compounds; about 3,000 (0.83%) were called active. The entries come from a sample that favours actives as a whole. A number with no mark means an inactive call. Rule as the data show it: active = inhibition above about 38%; inactive = the rest.

What follows are compounds tested against G-protein coupled receptor 183 (Homo sapiens) (UniProt P32249) (assay: blockers of oxysterol-driven EBI2 arrestin signaling – cell-based, luminescence, 7a,25-OHC stimulation, uHTS, primary screen (AID 651636;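 also: enzyme fragment complementation signal reports receptor beta-arrestin coupling in cells; 0% = agonist plus DMSO wells and 100% = wells without agonist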)). Settings: EBI2 beta-arrestin recruitment, 7a,25-OHC stimulated, at 5 µM, stronger effect = higher value.
Sequence of G-protein coupled receptor 183 (Homo sapiens) (P32249 whole entry, looked up, the tested form may be a part): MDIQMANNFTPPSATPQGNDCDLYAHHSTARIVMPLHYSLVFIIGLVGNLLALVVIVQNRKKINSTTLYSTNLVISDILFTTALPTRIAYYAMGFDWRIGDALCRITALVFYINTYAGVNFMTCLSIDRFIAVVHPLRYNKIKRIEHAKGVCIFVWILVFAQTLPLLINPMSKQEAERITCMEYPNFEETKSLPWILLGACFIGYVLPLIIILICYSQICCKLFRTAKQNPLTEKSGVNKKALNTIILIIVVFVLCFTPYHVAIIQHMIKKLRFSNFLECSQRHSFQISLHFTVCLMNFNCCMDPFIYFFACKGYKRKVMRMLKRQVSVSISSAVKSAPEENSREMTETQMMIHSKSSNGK

Going from `O=C(O)/C=C/C(=O)NNc1ccc([N+](=O)[O-])cc1` to `O=C(Cc1ccccc1)N1CCN(S(=O)(=O)c2ccc([N+](=O)[O-])cc2)CC1`, the inhibition rises from -16.6% to -5.46%.

Compared with `O=C(NC(CC(=O)N1CCN(c2ccccc2)CC1)c1ccccc1)c1ccccc1Cl` (centres undefined), `COC(=O)[C@H](Cc1ccccc1)NC(=O)[C@@H]1C[C@H]1[C@@H](NC(=O)OCc1ccccc1)c1ccccc1` is higher in inhibition: 11.4% for the first, 16.3% for the second.

Compared with `COc1ccc([N+](=O)[O-])cc1NC(=O)CC1SC(=Nc2cccc(C)c2C)N(/N=C(\C)c2ccc(C)cc2)C1=O` (centres undefined), `COC(=O)c1cccc([N+](=O)[O-])c1CS(=O)(=O)c1ccc(C)cc1` is lower in inhibition: 3.23% for the first, -6.03% for the second.

Compared with `Cc1noc(C)c1-c1ccc(C(=O)NCc2ccncc2)c2occc12`, `Cc1oc2nc(SCC(=O)NCc3cccnc3)nc(N)c2c1C` is higher in inhibition: -22.7% for the first, -8.34% for the second.

Compared with `C/C(Cl)=C\Cn1c(Nc2cccc(C)c2)nc2c1c(=O)n(C)c(=O)n2C`, `CCOC(=O)N1CCN(C(=O)CSc2nc(C)nc3c2c(=O)n(C)c(=O)n3C)CC1` is lower in inhibition: 22.8% for the first, -7.04% for the second.

Going from `OC[C@@H]1CN(C2CCCC2)C[C@H](n2cnc3c(NC4CCC4)ncnc32)O1` to `c1ccc(CCn2nnnc2CN2CCN(C3CCCC3)CC2)cc1`, the inhibition rises from -9.08% to -2.13%.

Going from `CCNc1nc(NC(C)C)nc(OCCOC(=O)c2ccccc2)n1` to `C=CCn1c(C(C)NC(=O)CC)nc2ccccc21` (centres undefined), the inhibition falls from -0.581% to -24.2%.

Compared with `CCN(CC)S(=O)(=O)c1ccc(Cl)c(C(=O)NC(C)C(c2cccs2)N2CCCC2)c1` (centres undefined), `CC(Sc1ccccc1F)C(=O)Nc1cccc(S(=O)(=O)N2CCOCC2)c1` (centres undefined) is higher in inhibition: -5.7% for the first, 7.64% for the second.

First: Clc1ccc(-c2cc(C3CCNCC3)[nH]n2)c(Cl)c1
Second: Cc1cc(C)nc(/N=C2\NC(=O)CC(C(=O)O)N2c2ccc(Cl)cc2Cl)n1 (centres undefined)
The inhibition of the first is higher: 0.184% for the first, -2.42% for the second.

Going from `Cc1nc(NC(=O)C2CCCCC2)sc1C` to `CCOC(=O)C1CCN(C(=O)Nc2ccc(C)c(Cl)c2)CC1`, the inhibition rises from -5.16% to 8.32%.

First: O=C1C(=O)N(c2ccccc2)c2ccccc21
Second: Nc1nc(SCC(=O)NN(c2ccccc2)c2ccccc2)n[nH]1
The inhibition of the first is higher: 4.82% for the first, -1.98% for the second.

Compared with `COc1cc(C(C)=O)ccc1OC(=O)CN1C(=O)c2ccccc2C1=O`, `CCN1CCN(C(=O)CCN2C(=O)c3ccccc3C2=O)CC1` is higher in inhibition: -7.55% for the first, 5.39% for the second.

Going from `COC(=O)c1ccc(NC(=O)c2cc3c(CO)cnc(C)c3oc2=Nc2cccc(C(N)=O)c2)cc1` to `CC(=O)Nc1ccc(CNc2nc(NCCN(C)C)nc3cc(-c4ccccc4)sc23)cc1`, the inhibition falls from 12.4% to 0.94%.

Going from `COc1ccc(N2CCN(C(c3cc4ccc(C)cc4[nH]c3=O)c3nnnn3C3CCCC3)CC2)cc1` (centres undefined) to `COc1ccc(C(c2nnnn2C2CCCCC2)N2CCN(c3ccccc3F)CC2)cc1` (centres undefined), the inhibition rises from 2.46% to 31.1%.

Going from `CC(C)C(c1nnnn1C1CCCC1)N1CCN(c2ccccc2F)CC1` (centres undefined) to `COc1ccccc1C(c1nnnn1C(C)(C)C)N1CCN(Cc2ccccc2)CC1` (centres undefined), the inhibition falls from 11.7% to -27.6%.

Compared with `CCCCn1nnnc1C(c1cccc(OC)c1OC)N1CCN(C/C=C/c2ccccc2)CC1` (centres undefined), `COc1ccccc1N1CCN(C(=O)C(=O)N/N=C/c2ccccc2F)CC1` is lower in inhibition: 24.9% for the first, 2.46% for the second.

First: O=C(CC1SCCNC1=O)Nc1ccc(Cl)cc1 (centres undefined)
Second: O=C(CSc1ccc(Cl)cc1)NC1CC1
The inhibition of the first is higher: 0.627% for the first, -0.473% for the second.

First: CCOc1ccc(CCNC(=O)C(CC)n2nc(C)n3c(cc4sccc43)c2=O)cc1OCC (centres undefined)
Second: Cc1cccc(-c2nc(CS(=O)CC(=O)NC(C)CCc3ccccc3)c(C)o2)c1 (centres undefined)
The inhibition of the first is lower: 0.672% for the first, 0.721% for the second.

Compared with `Cc1ccc(-c2cc(C(F)(F)F)n3ncc(C(=O)N4CCCCC4c4cccnc4)c3n2)cc1` (centres undefined), `Cc1ccc(-n2c(CNc3ccc(F)cc3)nnc2SCC(=O)N2CCOCC2)cc1` is lower in inhibition: 19.8% for the first, 7.68% for the second.

Going from `CCn1c(N)c(Br)c(=O)[nH]c1=O` to `CCNC(=O)COc1cc(C)c(Br)c(C)c1`, the inhibition falls from -5.96% to -7.22%.

Compared with `CC(=O)Nc1ccc(SCC(=O)Nc2ccccc2Oc2ccccc2)cc1`, `CC1CCCN(CC(=O)Nc2cc(Cl)ccc2Oc2ccccc2)C1` (centres undefined) is lower in inhibition: 6.4% for the first, 6.08% for the second.

Going from `Cn1c(=O)c(=O)n(C)c2cc(S(=O)(=O)CCC(=O)N3CCCCC3)ccc21` to `O=C(COc1ccc(Cl)cc1[N+](=O)[O-])N1CCCCC1`, the inhibition rises from -3.96% to 5.52%.

Going from `CN1CCN(C(=O)Cn2c(C(F)(F)F)nc3ccccc32)CC1` to `CS(=O)(=O)N1CCN(C(=O)CSc2ccccc2)CC1`, the inhibition rises from -3.36% to 4.92%.

First: COC(=O)[C@]12CCCCC=C1N(Cc1ccc3c(c1)OCO3)C(=O)[C@H](CC(=O)N1CCOCC1)C2
Second: Cc1cc(S(=O)(=O)N2CCOCC2)ccc1OCC(=O)N1CCOCC1
The inhibition of the first is higher: 6.39% for the first, -8.03% for the second.

First: O=C(Nc1ccc2c(c1)CCC2)c1ccc(Br)s1
Second: O=C(NNC1=C(C(=O)C(F)(F)F)CCC1)c1ccncc1
The inhibition of the first is lower: -9.47% for the first, 8.49% for the second.

Going from `CCOC(=O)N1CCN(S(=O)(=O)c2ccc(Br)cc2)CC1` to `CCOC(=O)N1CCN(C(=O)COC(=O)c2cccc(S(C)(=O)=O)c2)CC1`, the inhibition falls from 8.56% to -8.93%.

Compared with `CCOC(=O)C1CCN(C(=O)COc2cccc3ccccc23)CC1`, `O=C(NCc1ccc(F)cc1)C1CCN(C(=O)Nc2ccc(F)cc2)CC1` is higher in inhibition: 6.68% for the first, 16% for the second.

Going from `CC(=O)c1c(C)[nH]c(C(=O)OCC(=O)Nc2c(C)n(C)n(-c3ccccc3)c2=O)c1C` to `Cc1cccc(Oc2c([N+](=O)[O-])c(=O)n(C)c3ccccc23)c1`, the inhibition falls from 8.82% to -38.4%.

Compared with `Cc1cccn2c(=O)nc(SCC(=O)NCc3ccccc3Cl)nc12`, `O=C(COc1nsnc1N1CCOCC1)Nc1ccccc1Cl` is higher in inhibition: -6.29% for the first, -1.57% for the second.

Compared with `Cc1nn(C)cc1/C=C1\CCC/C(=C\c2cn(C)nc2C)C1=O`, `Cc1ccc([N+](=O)[O-])cc1S(=O)(=O)N1CCCN(C)CC1` is lower in inhibition: 6.14% for the first, -7.92% for the second.

First: CC(C)CN1C(=O)CN(S(C)(=O)=O)CC1(C)C(=O)NCc1ccccc1 (centres undefined)
Second: Cn1c(=O)cc(SCC(=O)N2CCN(C(=O)c3ccco3)CC2)c2ccccc21
The inhibition of the first is higher: -1.75% for the first, -7.92% for the second.

Going from `C=CCOc1ccc(/C=C/C(=O)OCC(=O)NC2CCCCCC2)cc1` to `CC(=O)c1ccc(OCC(=O)N(C)C2CCS(=O)(=O)C2)cc1` (centres undefined), the inhibition falls from 0.205% to -3.69%.

Compared with `N#C/C(=C\c1ccccc1)c1n[nH]c(Cn2cncn2)n1`, `O=C1NC(c2ccccc2)Cc2ccncc21` (centres undefined) is lower in inhibition: -5.28% for the first, -15.8% for the second.

Compared with `COC(=O)C[C@@H]1C=C[C@@H](NC(=O)c2ccc3c(c2)OCO3)[C@@H](CO)O1`, `Nc1[nH][nH]c(=O)c1N=Nc1ccc2c(c1)OCO2` is lower in inhibition: 0.556% for the first, -4.76% for the second.

First: CCNC(=S)N1CCC(c2nc3cc(C)c(C)cc3[nH]2)CC1
Second: Cc1coc2c(O)cc3c(c12)OC1(N2CCCCC2)C(=O)NCCCC31 (centres undefined)
The inhibition of the first is lower: -8.84% for the first, 9.31% for the second.

Going from `NCCCCC(C(=O)O)N(C(=O)OCc1ccccc1)C(=O)OCc1ccccc1` (centres undefined) to `CCC(=C/c1sc2ccc3ccccc3c2[n+]1C)/C=C1\Sc2ccc3ccccc3c2N1C`, the inhibition rises from -5.81% to 1.97%.

Compared with `CC(C)Oc1ccc(C(=O)NC(C)(C)CO)cc1`, `Cn1cc[n+](C)c1COc1ccc(C=O)cc1` is higher in inhibition: -14.5% for the first, -3.22% for the second.

Going from `Cc1cccc(N=C2SC(C)CN2C(=O)CN2C(=O)NC3(CCCC3)C2=O)c1` (centres undefined) to `CS(=O)(=O)N(CC(=O)N1CCN(c2ccc(F)cc2)CC1)C1CCCCC1`, the inhibition falls from 8.85% to -6.78%.

`Cn1c(N)c(C(=O)COC(=O)C23CC4CC(CC(C4)C2)C3)c(=O)n(C)c1=O` was tested, and the inhibition was -6.77%.

For `CC(C)OC(=O)CN1C(=O)C(=O)c2ccccc21`, the inhibition was 54.2% (active).
With `FC(F)(F)Oc1ccccc1C(c1nnnn1C1CCCCC1)N1CCN(C/C=C/c2ccccc2)CC1` (centres undefined) the inhibition was 70.3% (active).
With `c1ccc(C(c2ccccc2)N2CCN(Cc3nnnn3C3CCCCC3)CC2)cc1` the inhibition was 60.9% (active).
In the case of `COc1ccc(C(c2nnnn2C2CCCC2)N2CCN(C/C=C/c3ccccc3)CC2)cc1` (centres undefined), the inhibition is reported as 54.1% (active).
In the case of `O=C(CSc1ccccc1)Nc1cc(Cl)ccc1Oc1ccccc1`, the inhibition is reported as 63.2% (active).
In the case of `CC(C)Cn1c(N2CCN(C(=O)/C=C/c3ccccc3)CC2)nc2ccccc21`, the inhibition is reported as 59.1% (active).
In the case of `CCOC(=O)N1CCN(C(=O)COc2ccc(Br)cc2)CC1`, the inhibition is reported as 89% (active).
`CCOC(=O)N1CCN(C(=O)COc2ccc(Cl)cc2C)CC1` was tested, and the inhibition was 63.5% (active).
With `CCOC(=O)C1CCN(C(=O)COc2cc(C)c(Br)c(C)c2)CC1` the inhibition was 74.6% (active).
`O=C1/C(=C\c2ccc([N+](=O)[O-])cc2)CS(=O)(=O)C/C1=C/c1ccc([N+](=O)[O-])cc1` was tested, and the inhibition was 50.3% (active).
With `Fc1ccccc1/C=N/Nc1cc(N2CCCCC2)ncn1` the inhibition was 53.8% (active).
In the case of `Cc1cccc(N=C2NC(=O)/C(=C/c3cn(C)c4ccccc34)S2)c1`, the inhibition is reported as 45% (active).
`COc1ccc(NC(=O)/C(Cl)=C(/Cl)S(=O)Cc2ccc(C)cc2)cn1` (centres undefined) was tested, and the inhibition was 68.1% (active).
`O=C(Nc1ccccc1Cl)/C(Cl)=C(\Cl)S(=O)c1ccccc1` (centres undefined) was tested, and the inhibition was 59.7% (active).
`CCN1CCN(C(=O)CSc2ccc(C)cc2)CC1` was tested, and the inhibition was 70.3% (active).
For `CCOC(=O)N1CCN(C(=O)CSc2ccc(Cl)cc2)CC1`, the inhibition was 84.7% (active).
For `Cc1ccc(SCC(=O)N2CCN(c3ccc(F)cc3)CC2)cc1`, the inhibition was 62.9% (active).
